In PubChem BioAssay (NCATS):
Inconclusive results are not listed. Activity calls are given as the source filed them. Calls follow the shape of the dose curve; as a rule, active = well fitted cell-killing curve with a large enough effect; inconclusive = small, poorly fitted or top-dose-only effect, or effect the other way; inactive = flat fitted curve, though single readings scatter.

Columns and labels:
Experiment in all cases: Primary qHTS to identify gynecologic anti-cancer compounds using libraries of approved drugs and bioactive compounds (AID 1345084); also: nearly all actives have a fitted effect of over 55% in size
Details in all cases: Gynecologic cancer cell panel viability, ATPlite luminescence, 48 h; series mostly up to 57.5 µM
PA-1 = tested on: PA-1
Summary of the method: (§1)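 Five-point cytotoxicity, 48 h drug exposure at 37 C, 5% CO2, on cells seeded 16 h beforehand. ATP content read by ATPlite luminescence.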

SKOV3 = tested on: SKOV3
Summary of the method: as §1

Tov-21-G = tested on: Tov-21-G
Summary of the method: as §1

Tov112D = tested on: Tov112D
Summary of the method: as §1
% is scaled to controls: 0 for no effect and ±100 for the full control effect.

C=C1CC23CC(=O)C4C(CO)(CO)CCCC4(C)C2CCC1C3 (configuration not stated)
inactive: Potency (PA-1) | Potency (SKOV3) | Potency (Tov-21-G) | Potency (Tov112D)

COc1cc(C)c(C(=O)OC2C(C)OC(OC3CCC(C)C4C3C=C(C)C3/C(C)=C\CC/C(C)=C/C5(C)C=C(C(=O)O)C(C)CC56OC(=O)/C(=C(\O)C34C)C6=O)C(O)C2O)c(OC)c1 (configuration not stated)
inactive: activity change, negative = cytotoxicity (PA-1) -4.04% [at 11.6 µM] | activity change, negative = cytotoxicity (SKOV3) -6.42% [at 11.6 µM] | activity change, negative = cytotoxicity (Tov-21-G) 1.13% [at 11.6 µM] | activity change, negative = cytotoxicity (Tov112D) 1.96% [at 11.6 µM]

COC(=O)[C@H](O)[C@H]1C(C)(C)[C@H](OC(C)=O)[C@@]2(O)C(=O)[C@]1(C)C1CC[C@]3(C)C(CC(=O)O[C@H]3c3ccoc3)[C@]13O[C@@H]32 (some centres not stated)
inactive: Potency (PA-1) | Potency (SKOV3) | Potency (Tov-21-G) | Potency (Tov112D)

C=C1CCC(OC(C)=O)C2(C)CC3OC(=O)C(C)=C3CC12 (configuration not stated)
inactive: Potency (PA-1) | Potency (SKOV3) | Potency (Tov-21-G) | Potency (Tov112D)

Cc1nc(-c2cccnc2)sc1C(=O)Nc1ccccc1-c1cn2c(CN3CCOCC3)csc2n1
inactive: Potency (PA-1) | Potency (SKOV3) | Potency (Tov-21-G) | Potency (Tov112D)

C=C1C2CCC3CC2(CC(O)C2(O)C1CC(OC1OC(CO)C(O)C(O)C1O)C2(C)C)CC3(C)O (configuration not stated)
inactive: Potency (PA-1) | Potency (SKOV3) | Potency (Tov-21-G) | Potency (Tov112D)

C[C@H]1[C@H](C)CC[C@]2(C(=O)O)CC[C@]3(C)C(=CCC4[C@@]5(C)C[C@@H](O)[C@H](O)C(C)(C)C5CC[C@]43C)[C@H]12 (some centres not stated)
inactive: Potency (PA-1) | Potency (SKOV3) | Potency (Tov-21-G) | Potency (Tov112D)

CC(=O)NC1C(OC2CCC3(C)C(CCC4(C)C3CC=C3C5CC(C)(C)CCC5(C(=O)O)C(O)CC34C)C2(C)C)OC(CO)C(O)C1O (configuration not stated)
inactive: Potency (PA-1) | Potency (SKOV3) | Potency (Tov-21-G) | Potency (Tov112D)
